In the supplement of paper PMC6555819:

How the values were obtained:
Assay in all cases: PBM binding z-score (relative to random genomic background probes); higher = stronger binding; sequences stand for … in GC…GCGATTGACAGCGTAGAATGAAGG
[1] = system: FXR:RXRa (NR concentration 270 nM, RXRa partner concentration 90 nM)
Summary of the method: (§1)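 Binding z-scores were set against random background probes. The data came from custom Agilent 4×180K protein-binding microarrays carrying double-stranded probes with 34-nt variable regions, incubated 1 h with ligand-free nuclear receptor dimers. Partner-specific antibodies detected binding, and scanned fluorescence was regression-normalized.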

[2] = system: LXRa:RXRa (NR concentration 270 nM, RXRa partner concentration 90 nM)
Summary of the method: as §1

[3] = system: LXRa homodimer (NR concentration 270 nM)
Summary of the method: as §1

[4] = system: LXRb:RXRa (NR concentration 270 nM, RXRa partner concentration 90 nM)
Summary of the method: as §1

[5] = system: LXRb homodimer (NR concentration 270 nM)
Summary of the method: as §1

[6] = system: PPARa:RXRa (NR concentration 270 nM, RXRa partner concentration 90 nM)
Summary of the method: as §1

[7] = system: PPARg:RXRa (NR concentration 180 nM, RXRa partner concentration 90 nM)
Summary of the method: as §1

[8] = system: PPARg:RXRa 270nM:90nM, anti-RXR (NR concentration 270 nM, RXRa partner concentration 90 nM)
Summary of the method: as §1

[9] = system: PPARg:RXRa 30nM:10nM, anti-RXR (NR concentration 30 nM, RXRa partner concentration 10 nM)
Summary of the method: as §1

[10] = system: PPARg:RXRa 90nM:30nM, anti-RXR (NR concentration 90 nM, RXRa partner concentration 30 nM)
Summary of the method: as §1

Row | Sequence | PBM binding z-score [1] | PBM binding z-score [2] | PBM binding z-score [3] | PBM binding z-score [4] | PBM binding z-score [5] | PBM binding z-score [6] | PBM binding z-score [7] | PBM binding z-score [8] | PBM binding z-score [9] | PBM binding z-score [10]
1 | TCGAGTAGGTTAGTCGGGACATTCAGCCAACATA | 2.7e-05 | 0.0232 | -0.222 | -0.141 | -1.03 | 0.291 | 0.156 | 0.639 | 0.983 | 0.955
2 | CCTTACGGGTCACTGACAAGTTATAGCATTTGGA | 5.46 | 3.31 | 0.0997 | 3.2 | 0.134 | 4.9 | 4.26 | 4.4 | 1.41 | 3.45
3 | AATAAAGGGTCACTAGGCCAGAGTAGGTACGAAT | 6.74 | 5.35 | 1.44 | 4.42 | 1.27 | 6.36 | 8.19 | 6.96 | 3.48 | 6.22
4 | GCGACTAGGGCATCAGCAGGTTACCATAACTTAA | -0.0195 | -0.0261 | -0.362 | -0.000126 | -0.683 | 0.802 | 1.41 | 1.17 | -0.0852 | 0.611
5 | CTCGAAAGGTCGTGCTCAGGTGAGTGTACCAAAC | 5.56 | 4.02 | 0.294 | 3.22 | 0.22 | 4.73 | 2.35 | 4.01 | 1.05 | 2.56
6 | CCTTACGGGTCATTCCAGGTTATAGCATCGGAGT | 6.28 | 7.32 | 2.01 | 4.7 | 0.548 | 4.94 | 3.32 | 4.21 | 1.14 | 2.4
7 | GGAACGAGGGCAAGTTGATAGCCGAGTTTGATGG | 0.943 | 0.357 | -0.311 | 0.355 | -0.62 | 1.94 | 0.924 | 1.09 | -0.224 | 0.405
8 | TCGAGTAGTTTACCAATGGGGCATTCAGCTTTCT | -0.0204 | -0.0341 | -0.552 | 0.423 | -0.375 | -0.115 | -0.798 | 0.325 | 0.821 | 0.499
9 | CAAACTAGGTCACCGGAACGTCAAAGTCCGCATG | 4.29 | 3.3 | 0.469 | 2.42 | 0.773 | 5.75 | 8.87 | 7.2 | 4.82 | 6.94
10 | ATATGTAGGTTAAGGGTCATTCCGGTTGGTTCGC | 5.44 | 4.91 | 3.25 | 4.19 | 1.33 | 6.67 | 11.4 | 9.69 | 10.2 | 11.1
11 | AGAATGAAGTTATACGTAGATCAGGGAAGAAAGT | -0.499 | -0.297 | -0.439 | -0.59 | -0.391 | -0.311 | 0.842 | -0.228 | 0.0525 | -0.163
12 | ATCTCTAGGTAAAAGTTCAGCGAATCCCGAGGAT | 1.36 | 1.99 | 1.58 | 1.46 | 0.982 | 4.39 | 8.87 | 8.21 | 8.78 | 9.67
13 | ACTAACAGGCCAAGTTTGGGTCACTCAAACAAAG | 0.517 | 0.251 | -0.258 | 0.977 | 0.105 | 1.45 | 0.241 | 0.254 | -0.0822 | 0.083
14 | ACGAGCAGGCCAAGGGTCACTCAAGATTAGTCCG | 2.54 | 2.98 | 0.215 | 2.7 | -0.627 | 4.15 | 5.95 | 6.33 | 3.74 | 5.66
15 | GATACAGGGTCAGCTGGAGGCCAGAGTATGGAAA | 5.07 | 2.76 | -0.49 | 2.38 | -0.887 | 4.47 | 3.91 | 3.62 | 1.24 | 2.49
16 | AGTCAAAGTTCAGGACGAGGTAAGGTAAAGCACG | 4.31 | 3.87 | 1.46 | 1.95 | 0.293 | 3.46 | 4.39 | 5.12 | 2.13 | 4.27
17 | CGTCCAAGGTCAGAGAGGTCAGTGAATGCCGAGT | 6.03 | 5.21 | 3 | 4.19 | 0.123 | 4.72 | 3.4 | 4.41 | 0.873 | 3.2
18 | GGAAAGAGGGCATTCGAGTTGATAGCATGGCGAT | 1.74 | 2.82 | 0.148 | 1.13 | 0.213 | 1.92 | 0.905 | 1.19 | 0.366 | 0.958
19 | CGTCCAAGGTCAAAGGTCAGTGGAGAGATGACGG | 8.17 | 6.91 | 3.66 | 6.84 | 2.07 | 7.16 | 10.7 | 9.05 | 8.08 | 9.59

Row | Sequence | PBM binding z-score [1] | PBM binding z-score [2] | PBM binding z-score [3] | PBM binding z-score [4] | PBM binding z-score [5] | PBM binding z-score [6] | PBM binding z-score [7] | PBM binding z-score [8] | PBM binding z-score [9] | PBM binding z-score [10]
20 | CAGCCTAGGTCAGGGACAGTATAGGAGGAACGTT | 1.72 | 1.1 | -0.189 | 0.879 | -0.664 | 2.34 | 1.26 | 1.07 | 0.251 | 0.563
21 | ATCTGTAGGTAACAAGTTCAGTGAAAGAGAGGAC | 0.84 | 0.812 | 0.628 | 0.805 | 0.615 | 1.59 | 1.51 | 2.08 | 0.821 | 1.57
22 | ACAAGCAGGCCAAGTTTGGGTCACTCAAACAAAG | 0.226 | 0.181 | -0.641 | 0.53 | -0.924 | 1.51 | 0.101 | 0.443 | -0.289 | 0.124
23 | CCTAGTTGGTCAGGAGGTCACTCACCGGATATGA | 3.08 | 2.85 | 1.57 | 2.79 | 0.66 | 3.54 | 2.76 | 3.43 | 1.11 | 2.75
24 | GCGACTGGGGCAAAGCAGGTTTCCATAAGGTTGG | -0.319 | -0.518 | -0.852 | -0.284 | -0.53 | 0.542 | 0.609 | 0.674 | -0.401 | 0.205
25 | TCTCGGAGGACACGAAAGGACAGAGCTCGACATC | 0.793 | 0.0695 | -0.281 | -0.358 | -0.815 | -0.148 | 0.542 | 0.751 | 1.85 | 1.34
26 | CCGACTGGGGCAAAGGTTACCATTCTCAGTACGA | 1.49 | 1.29 | -0.141 | 2.02 | -0.949 | 5.42 | 11.2 | 9.61 | 8.44 | 11.7
27 | CCTAGTTGGTCAAGGCCACACACGCTATAGGTAC | 0.421 | 0.312 | 0.477 | 0.547 | 0.294 | 0.252 | 0.917 | 0.608 | -0.0145 | 0.142
28 | GATACAGGGCCAAGGCCAGAGTACGCGTATTGAT | -0.68 | -0.832 | -0.782 | -1 | -1.09 | -0.662 | 0.814 | 0.25 | -0.269 | -0.247
29 | CCTGCTGGGCCAAAGGTCATTGATTCCAATGCTC | 5.24 | 5.14 | 3.92 | 4.66 | 0.872 | 5.78 | 9.98 | 8.99 | 8.27 | 9.45
30 | CCTACTGGGCCATCAAGTCATTGATATCAACGTT | -0.198 | -0.233 | -0.0812 | 0.373 | -0.319 | 1.02 | 0.723 | 1.67 | 0.283 | 0.805
31 | ACTAGTTGGTCAGCTGACGTCACACACAATTCGG | 0.0857 | 0.103 | -0.224 | 0.522 | 0.287 | 0.229 | 0.969 | -0.246 | -0.0374 | -0.0611
32 | GGAACGAGGGCATGTTGATAGCAGAGTTTGATGG | 0.438 | -0.0957 | 0.0371 | 0.12 | -0.293 | 0.843 | 0.848 | 0.668 | 0.0112 | -0.104
33 | ATCGAGAGGTCGTGAGGTGAGTATACAGAAAGGC | 3.73 | 2.94 | 0.117 | 2.25 | 0.0713 | 4.03 | 2.75 | 2.74 | 0.76 | 1.91
34 | TCTATTTGTTGAAGGGCAACCGACGAGTCCGTTT | 0.938 | 1.22 | 0.754 | 0.891 | 1.45 | 0.93 | 0.0466 | 2.21 | 3.99 | 3.24
35 | TCAGATAGGTAAACAGGTGAAAGTCCGTAAGTTA | 0.678 | 0.827 | 0.121 | 0.939 | -0.225 | 2.07 | 1.3 | 2.9 | 4.02 | 3.81
36 | TCTGCTAGGTCAACGAAGGTCAGCTAATCTGCTA | 4.67 | 5.5 | 2.58 | 3.81 | 0.162 | 4.32 | 3.83 | 4.05 | 2.3 | 3.7
37 | AGTCAAAGTTCACAAGGTAACGTAAGATTCAGCT | 6.12 | 5.7 | 3.55 | 3.65 | 1.1 | 4.75 | 6.96 | 6.42 | 3.67 | 5.78
38 | ATCTCTAGGTAAAGATCGTTCAGTGAATGCAAAT | -0.176 | 1.87 | -0.123 | 0.339 | 0.387 | 0.218 | 0.287 | 0.923 | 0.249 | 0.749
